This is part of a sample that, as a whole, favours compounds with a hit. Of some 83,000 tested, about 20% had one in any assay.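 48-hour exposure, single concentration, 96-well plates; percent growth endpoint where 0 means no net growth. Active: below 10.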 Unmarked numbers belong to inactive results. The source made the active and inactive calls.

Among the test systems are NCI-H23 lung; NCI-H226 lung; NCI-H322M lung; HOP-62 NSCLC; NCI-H460 lung; HOP-92 NSCLC; NCI-H522 lung; A549/ATCC NSCLC; 786-0 renal; DU-145 prostate; K-562 leukemia; MALME-3M melanoma; MDA-MB-231 breast; RXF 393 renal; SF-268 CNS; SF-295 CNS; SF-539 CNS; UACC-257 melanoma; M14 melanoma; COLO 205 colon.
Assay in all cases: NCI-60 one-dose screen, 48 h (100 = growth as untreated, 0 = no growth, -100 = all killed)
What all share (conditions): 10 µM unless noted

Take `O=c1nc(-c2ccccc2)c2cc(-c3ccc(N4CCCC4)nc3)ccc2[nH]1`: the growth with NCI-H23 lung is 73.1%; in the assay on NCI-H226 lung, 77.2%; in the assay with NCI-H322M lung, 82.6%; with HOP-62 NSCLC it was 62.6%; in the assay with NCI-H460 lung it was 57.7%; with HOP-92 NSCLC, 61.4%. For the same compound, the growth is 37.6% in the assay on NCI-H522 lung; 59.7% in the assay with A549/ATCC NSCLC; 69.5% in the assay with 786-0 renal; 85% in the assay with DU-145 prostate; 16.4% with K-562 leukemia; 89.6% in the assay with MALME-3M melanoma. The growth in the assay on MDA-MB-231 breast was 59.8%; with RXF 393 renal it was 81.2%; in the assay on SF-268 CNS, 83.2%; in the assay on SF-295 CNS it was 39.4%; in the assay on SF-539 CNS, 73.8%; in the assay with UACC-257 melanoma, 88.6%. In addition, the growth in the assay on M14 melanoma was 47.9%.
Consider `CCCCc1nc(Cl)c(C2CC(c3ccc(Cl)cc3)=NN2c2cc(Cl)cc(Cl)c2)[nH]1` (stereo not drawn), for which the growth was 69.5% in the assay with NCI-H23 lung; 92.3% in the assay on NCI-H226 lung; 70.6% in the assay with NCI-H322M lung; 52.9% in the assay with HOP-62 NSCLC; 30.2% in the assay with NCI-H460 lung; 94% in the assay with HOP-92 NSCLC. For the same compound, the growth with NCI-H522 lung was 32%; in the assay with A549/ATCC NSCLC, 8.64% (active); in the assay with 786-0 renal, 41.3%; in the assay on DU-145 prostate it was 40.8%; in the assay on K-562 leukemia, 76.5%; in the assay with MALME-3M melanoma it was 88.4%. Moreover, the growth with MDA-MB-231 breast is 80.3%; in the assay on RXF 393 renal, 43.3%; in the assay with SF-268 CNS, 41.2%; in the assay with SF-295 CNS, 74.3%; in the assay with SF-539 CNS it was 79.8%; with UACC-257 melanoma, 94.8%. The growth with M14 melanoma was 93.6%.
With `C=C1C(=O)O[C@H]2[C@H]1CC/C(C=Nc1c(N)cc(C(F)(F)F)cc1Br)=C\CC[C@@]1(C)O[C@@H]21`, the growth in the assay with NCI-H23 lung is 30%; with NCI-H226 lung it was 38.3%; in the assay with NCI-H322M lung it was 77.8%; with HOP-62 NSCLC, 52%; in the assay with NCI-H460 lung it was 26.7%; in the assay with HOP-92 NSCLC, -15.5% (active). For the same compound, the growth in the assay with NCI-H522 lung was -68% (active); with A549/ATCC NSCLC, 58%; in the assay with 786-0 renal it was -41.8% (active); with DU-145 prostate, 19.3%; with K-562 leukemia it was -8.9% (active); in the assay on MALME-3M melanoma, -8.38% (active). The growth in the assay with MDA-MB-231 breast was -16% (active); in the assay on RXF 393 renal, -63.4% (active); in the assay with SF-268 CNS it was 27.6%; in the assay with SF-295 CNS, 83.3%; in the assay with SF-539 CNS, 18.6%; with UACC-257 melanoma it was 34%. Also, the growth with M14 melanoma is -46.3% (active).
`NS(=O)(=O)c1ccc(-n2ncc(NC(=O)Nc3ccc(S(=O)(=O)Nc4nccs4)cc3)c2-c2ccccc2)cc1`: the growth was 106% in the assay with NCI-H23 lung; 104% with NCI-H226 lung; 106% in the assay with NCI-H322M lung; 94.4% in the assay on HOP-62 NSCLC; 108% in the assay with NCI-H460 lung; 106% in the assay with HOP-92 NSCLC. Besides, the growth in the assay with NCI-H522 lung is 98.4%; in the assay with A549/ATCC NSCLC it was 98.5%; in the assay with 786-0 renal it was 95.6%; in the assay on COLO 205 colon, 108%; with DU-145 prostate, 109%; in the assay on K-562 leukemia, 96.1%. The growth is 97.2% with MALME-3M melanoma; 112% in the assay with MDA-MB-231 breast; 120% with RXF 393 renal; 101% with SF-268 CNS; 99.3% in the assay with SF-295 CNS; 98.2% with SF-539 CNS. Moreover, the growth in the assay on UACC-257 melanoma was 104%; in the assay on M14 melanoma, 95.8%.
On to `O=C(Nc1nccs1)c1noc2ccccc12`, for which the growth in the assay with NCI-H23 lung is 91.9%; with NCI-H226 lung, 92.7%; with NCI-H322M lung, 92%; in the assay on HOP-62 NSCLC, 86.8%; with NCI-H460 lung, 96.6%; in the assay on HOP-92 NSCLC, 76.2%. Further, the growth is 86.6% in the assay on NCI-H522 lung; 95.7% in the assay on A549/ATCC NSCLC; 95.7% in the assay with 786-0 renal; 107% in the assay on DU-145 prostate; 87.7% in the assay with K-562 leukemia; 96.8% in the assay with MALME-3M melanoma. In addition, the growth was 91.3% with MDA-MB-231 breast; 110% in the assay on RXF 393 renal; 103% in the assay with SF-268 CNS; 101% with SF-295 CNS; 95.6% with SF-539 CNS; 90.6% with UACC-257 melanoma. Further, the growth in the assay with M14 melanoma was 96%.
Take `CCCn1cc(/C=N\N=C2\C(=O)Nc3ccc(C)cc32)c2ccccc21`: the growth was 48% with NCI-H23 lung; 92% with NCI-H226 lung; 47.8% in the assay on NCI-H322M lung; 75.3% with HOP-62 NSCLC; 32.1% in the assay with NCI-H460 lung; 37.4% in the assay on HOP-92 NSCLC. In addition, the growth in the assay on NCI-H522 lung is 13.8%; with A549/ATCC NSCLC it was 63.9%; in the assay on 786-0 renal it was 64.5%; with DU-145 prostate, 66.4%; in the assay with K-562 leukemia, 17.6%; with MALME-3M melanoma, 51.7%. Also, the growth with MDA-MB-231 breast is 34.4%; with RXF 393 renal, 11.4%; in the assay on SF-268 CNS it was 46.6%; in the assay on SF-295 CNS, 71.1%; with SF-539 CNS it was 33.9%; in the assay on UACC-257 melanoma it was 58.8%. In the assay on M14 melanoma, the growth was 56.3%.
With `O=C(O)c1cn(C2CC2)c2cc(N3CCN(Cc4nnc(Nc5ccccc5)o4)CC3)c(F)cc2c1=O`, the growth was 105% in the assay with NCI-H23 lung; 93.5% in the assay with NCI-H322M lung; 99.8% in the assay with HOP-62 NSCLC; 104% in the assay on NCI-H460 lung; 104% in the assay with HOP-92 NSCLC; 92.7% in the assay on NCI-H522 lung. The growth was 98.3% with A549/ATCC NSCLC; 94.9% in the assay on 786-0 renal; 104% in the assay on COLO 205 colon; 103% in the assay on DU-145 prostate; 84.4% with K-562 leukemia; 89.1% with MALME-3M melanoma. In addition, the growth with MDA-MB-231 breast was 109%; in the assay on RXF 393 renal it was 118%; with SF-268 CNS, 90.2%; in the assay with SF-295 CNS it was 102%; in the assay with SF-539 CNS it was 99.4%; in the assay on UACC-257 melanoma, 106%. Moreover, the growth in the assay on M14 melanoma was 95.7%.
Turning to `Cc1cccc(C)c1Nc1nnc(-c2ccc(F)cc2)o1`, the growth in the assay on NCI-H23 lung was 92.4%; in the assay on NCI-H322M lung it was 93.4%; in the assay with HOP-62 NSCLC, 107%; in the assay with NCI-H460 lung, 104%; in the assay with HOP-92 NSCLC, 95.5%; in the assay with NCI-H522 lung it was 112%. Also, the growth is 104% in the assay on A549/ATCC NSCLC; 112% in the assay on 786-0 renal; 100% in the assay with COLO 205 colon; 99.9% in the assay on DU-145 prostate; 118% in the assay on K-562 leukemia; 96.5% in the assay with MALME-3M melanoma. For the same compound, the growth was 104% with MDA-MB-231 breast; 98.5% with RXF 393 renal; 96.2% in the assay with SF-268 CNS; 102% in the assay with SF-295 CNS; 99.7% in the assay on SF-539 CNS; 116% in the assay on UACC-257 melanoma. Further, the growth in the assay with M14 melanoma is 96.8%.

Source of the values: PubChem BioAssay (NCI).
